# In ChEMBL document CHEMBL1157539, “Thousands of chemical starting points for antimalarial lead identification” (Nature, 2010):
# Values joined by “and” are separate entries in the source; they are usually repeats but may differ in a detail not shown here. Equal entries are not always repeated.
# Tests used:
# Plasmodium falciparum [1] = test: GSK_TCMDC: Inhibition of Plasmodium falciparum 3D7 in whole red blood cells, using parasite LDH activity as an index of growth. Test compounds present at 2uM; format: functional
# Plasmodium falciparum [2] = test: GSK_TCMDC: Inhibition of Plasmodium falciparum Dd2 in whole red blood cells, using parasite LDH activity as an index of growth. Test compounds present at 2uM; format: functional
SMILES,Inhibition (Plasmodium falciparum [1]),Inhibition (Plasmodium falciparum [2]) [%]
COc1cc(Cc2cnc(N)nc2N)cc(OCCCCCCN)c1OC.Cl,96%,0
CCC(C)c1cnc2nc(N)nc(N)c2c1C (stereo not drawn),97%,1
Cc1nc(C)c(-c2ccc(Oc3ccc(Cl)c(Cl)c3)cc2)c(O)c1Cl,100%,97
Cc1cccc(Cn2ccc3c4c(N)nc(N)nc4ccc32)c1,95%,98
CC1CCNc2ccc(Cc3cnc(N)nc3N)cc21.Cl (stereo not drawn),82%,0
CC(=NNC(S)=NCCc1ccccn1)c1ccccn1,100%,95
Cc1nc(NCc2ccccc2)cc(Nc2cc(NCc3ccccc3)nc(C)n2)n1,90%,32
Cc1[nH]c(C)c(-c2ccc(Oc3ccc(Cl)cc3)cc2)c(=O)c1Cl,91%,16
CCN(CC)c1ccc2nc(N)nc(N)c2c1.Cl,93%,0
Cl.FC(F)(F)c1ccc2c(NCCCNc3ccnc4cc(C(F)(F)F)ccc34)ccnc2c1,100%,100
Cl.O[C@@H](c1cc(C(F)(F)F)nc2c(C(F)(F)F)cccc12)[C@H]1CCCCN1,96% and 99%,99
CCc1ccc(Cc2cnc3nc(N)nc(N)c3c2C)cc1,97%,0
Cl.c1ccc2c(c1)cc(CNCCCN1CCN(CCCNCc3cc4ccccc4c4ccccc34)CC1)c1ccccc12,100%,98
COc1cc(Cc2cnc(N)nc2N)cc(OCCCS(=O)(=O)O)c1OC,88%,0
